# According to PubChem BioAssay (NCATS):
# Values without a mark were called inactive. Entries that show only a call come without a potency. Calls of active or inactive are those of the source. Calls follow the shape of the dose curve; as a rule, active = well fitted inhibition curve with a large enough effect; inconclusive = small, poorly fitted or top-dose-only effect; inactive = flat fitted curve, though single readings scatter.
# Molecular target: Luciferin 4-monooxygenase (Photinus pyralis) (UniProt P08659)
# Test: Primary firefly luciferase (FLuc) qHTS assay for identification of artifact compounds. (AID 1845220); also: nearly all actives have a fitted effect of over 60% in size
# Settings: purified firefly luciferase, luminescence, 5 min; series mostly up to 54.1 µM
# From the text: PI: Alexander Tropsha Ph.D.
# UNC Eshelman School of Pharmacy
# University of North Carolina, Chapel Hill, North Carolina
# Hits from high-throughput screening (HTS) of chemical libraries are often false positives due to their interference with the assay detection technology. In response to this problem, we generated the largest publicly available library of chemical liabilities and developed a free webtool to predict HTS artifacts, both of which are described herein. More specifically, we generated, curated, and integrated HTS datasets for thiol reactivity, redox activity, and luciferase (firefly and nano) activity. Using these curated datasets, we developed and validated several Quantitative Structure-Interference Relationship (QSIR) models to predict nuisance behavior. […] These models were employed for virtual profiling of the National Center for Advancing Translational Science's (NCATS) in-house library, and 256 compounds for each assay were selected for the experimental validation of nuisance behavior. The BA for these external predictions ranged from 58 to 78% for compounds within the applicability domains of the models. […] The models developed in this study, along with aggregation models previously developed by our group (SCAM Detective) were implemented in "Liability Predictor," an online tool which may be used as part of chemical library design or for triaging HTS hits. Both the models and the curated datasets are publicly available at https://liability.mml.unc.edu/.
# SEQUENCE No. (e.g., 1, 2, 3, etc.); […] (e.g., Cells, Incubation, Reagent, etc.); VALUE; DESCRIPTION.
# 1; Reagent; 3 uL; Luciferase substrate mixture.
# 2; Compounds and control; 16 nL; Kalypsis pin tool (Wako USA) equipped with a 1536-well pin head.
# 4; Reagent; 1 uL; Luciferase enzyme.
# 6; Detection; Luminescence, ViewLux microplate reader.
# NOTES (numbers refer to Sequence numbers above)
# 1. 3 uL of luciferase substrate mixture containing D-luciferin and ATP (final concentrations of 10 uM and 10 uM, respectively) in assay buffer (10 mM Mg-acetate, 0.01% Tween-20, 0.05% bovine serum albumin, 50 mM Tris acetate, pH 7.6) was dispensed into all wells of a 1536-well assay plate (solid-bottom white plate; Greiner Bio One, Monroe, NC).
# 2. A Wako Pin-tool (Wako Automation, Richmond, VA) was used to transfer 16 nL of compounds (consisting of 7-plates in qHTS format, final concentration range 18.3 nM to 114 uM) or control PTC124 (final concentration range 1.22 nM to 40 uM).
# 3. 15 min. incubation at room temperature protected from light.
# 4. 1 uL of luciferase enzyme (final concentration 10 nM, Photinus pyralis luciferase) or buffer was dispensed for a final assay volume of 4 uL.
# 5. Plates were centrifuged (121xg, 15 seconds) and incubated for 5 minutes.
# 6. Samples were read for luminescence on a ViewLux CCD imager (PerkinElmer). Data were normalized to no-enzyme (0% activity) and no-inhibitor (DMSO; 100%) controls and the resulting percent inhibition data were fitted to a 4-parameter Hill equation using NCATS in-house software.
# Potency is read from the fitted curve at half-maximal effect.
Structure (SMILES),Potency,"activity change, negative = inhibition"
COc1ccccc1-c1cc(Nc2cccc(CS(N)(=O)=O)c2)ncn1,inactive,–
Cn1cc(-c2cnc3ccc4ccc(CS(=O)(=O)NCc5ccccn5)cc4c(=O)c3c2)cn1,inactive,–
OCC(Cc1ccccc1)Nc1nc(Oc2ccc3c(c2)CCC3)nc2c1ncn2Cc1ccc(-c2ccccc2)cc1 (stereo not given),inactive,–
CC1(C)CC23[C@@H]4CC(=O)[C@@H]2COC(=O)[C@@H]3CC[C@H]41,inactive,–
COCCNCc1ccc(-c2cc3nccc(Oc4ccc(NC(=S)NC(=O)Cc5ccc(F)cc5)cc4F)c3s2)nc1,inactive,–
CC[C@]1(O)C[C@H]2CN(CCC3C(=Nc4ccccc43)[C@@](C(=O)OC)(c3cc4c(cc3OC)N(C)[C@H]3[C@@](O)(C(N)=O)[C@H](O)[C@]5(CC)C=CCN6CC[C@]43[C@@H]65)C2)C1 (stereo not given in full),inactive,–
Cc1ccc(CCCO)c(NCc2ccc3nc(NCCCN4CCOCC4)n(Cc4nc(C)ccc4O)c3c2)c1,inactive,–
O=C(O)c1ccc(O)c2ncc(N3CCCN(CCc4cccc5ccccc45)CC3)cc12,inactive,–
COc1ccc2c(c1)C[C@H](C(=O)Nc1ccc(-c3cn[nH]c3)cc1OCCN(C)C)CO2,inactive,–
C=C1C(=O)O[C@@H]2[C@H]1[C@H](O)C[C@]1(C)[C@@H](O)CC=C(C)[C@@H]21,inactive,–
CCOc1cc(CNC2CCCC2)cc(Cl)c1OCc1ccc(Cl)cc1,inactive,–
CC1(C)CC[C@]2(C(=O)OC3OC(CO)C(O)C(O)C3O)CC[C@]3(C)C(=CCC4[C@@]5(C)CC[C@H](OC6OC(C(=O)O)C(O)C(O)C6O)C(CO)(CO)C5CC[C@]43C)[C@@H]2C1 (stereo not given in full),–,0.233% [at 11.6 µM]
CCN1CCN(Cc2ccc(-c3cc4c(NC(C)c5ccccc5)ncnc4[nH]3)cc2)CC1 (stereo not given),inactive,–
COc1ccc(-c2nc(-c3cc(C(F)(F)F)cc(C(F)(F)F)c3)n(Cc3ccc(C(N)=O)cc3)c2-c2ccc(OC)cc2)cc1,inactive,–
C[C@@H](CN1CCC(n2c(=O)[nH]c3cc(Cl)ccc32)CC1)NC(=O)c1ccc2ccccc2c1,inactive,–
CC(=O)N1c2ccc(-c3ccc(C(=O)O)cc3)cc2C(Nc2ccc(Cl)cc2)CC1C (stereo not given),inactive,–
C=C1/C(=C/C=C2\CCC[C@]3(C)[C@@H]([C@H](C)/C=C/C(=O)C4CC4)CC[C@@H]23)C[C@@H](O)C[C@@H]1O,inactive,–
COc1ccccc1NC(=O)Nc1ccc2ccccc2c1,8.49 µM (active),–
CC(C)(C)c1ccc(-c2nc3ccccc3[nH]2)cc1,0.0294 µM (active),–
COCCOCCOc1ccc(C2=N[C@@](C)(C(=O)O)CS2)c(O)c1,inactive,–

Structure (SMILES),Potency,"activity change, negative = inhibition"
C=C1C(=O)O[C@@H]2CC(C)=C([C@@H](C)CCCO)[C@@H](OC(=O)C(C)C)[C@H]12,inactive,–
CC(C)[C@@H](C)/C=C/[C@@H](C)[C@H]1CC[C@H]2C3=CC=C4C[C@@H](O)CC[C@]4(C)C3=CC[C@]12C,inactive,–
C[C@@H]1CCNC(=O)c2cc3ccc(C(=O)Nc4nc5ccccc5n4CCCN(C)C)cc3n21,inactive,–
COc1ccc(-c2c(C)c(C(=O)NN3CCCCC3)nn2-c2ccc(Cl)cc2Cl)cc1,inactive,–
C/C=C/CC(C)C(O)C1C(=O)NC(CC)C(=O)N(C)CC(=O)N(C)C(CC(C)C)C(=O)NC(C(C)C)C(=O)N(C)C(CC(C)C)C(=O)NC(C)C(=O)NC(C)C(=O)N(C)C(CC(C)C)C(=O)N(C)C(CC(C)C)C(=O)N(C)C(C(C)C)C(=O)N1C (stereo not given),inactive,–
COc1ccc(C(=O)N(CCC(C)C)Cc2nc(C)c(C)n2Cc2ccccc2C)c(OC)c1,inactive,–
N#C[C@@H]1C[C@@H]2C[C@@H]2N1C(=O)[C@@H](N)C12CC3CC(CC(O)(C3)C1)C2,inactive,–
CC/C(=C(\c1ccc(O)cc1)c1ccc(OCCNC)cc1)c1ccccc1,inactive,–
C=C1C(=O)O[C@@H]2C[C@@H](C)[C@]34C[C@]5(C(=O)O[C@H]6CC(C)=C([C@H](C)CCCO)[C@H](OC(=O)C(C)CC)[C@H]65)[C@@H](C(C)=C3C[C@@H]12)[C@H]4OC(C)=O (stereo not given in full),inactive,–
CCOC(=O)CCC(=O)O[C@H]1[C@H](O[C@@H]2[C@@H](C)[C@H](O[C@H]3C[C@@](C)(OC)[C@@H](O)[C@H](C)O3)[C@@H](C)C(=O)O[C@H](CC)[C@@](C)(O)[C@H](O)[C@@H](C)C(=O)[C@H](C)CC2(C)O)O[C@H](C)C[C@@H]1N(C)C (stereo not given in full),inactive,–
COc1ccc(NC(=O)N2CCc3c2ccc2ccccc32)cc1N1CCN(C)CC1,inactive,–
O=C(NC(NC(=S)Nc1ccc(F)c([N+](=O)[O-])c1)C(Cl)(Cl)Cl)C(c1ccccc1)c1ccccc1 (stereo not given),inactive,–
N#CCC(C1CCCC1)n1cc(-c2ncnc3[nH]ccc23)cn1 (stereo not given),inactive,–
COc1cc(O)c(C(=O)CCc2ccc(O)cc2)c(O[C@@H]2O[C@H](CO)[C@@H](O)[C@H](O)[C@H]2O)c1,inactive,–
COc1ccc(NS(=O)(=O)c2sc3ccc(Cl)cc3c2C)cc1N1CCNCC1,inactive,–
Cc1cc(CS(=O)(=O)c2ccccc2)cc(OCc2ccc(CN3CCC[C@@H]3CO)cc2)c1,inactive,–
FC(F)(F)c1ccc(CNc2ccc(Cc3c[nH]c4ncccc34)cn2)cc1,inactive,–
CC[C@H](C)[C@H]1O[C@]2(CC[C@@H]1C)C[C@@H]1C[C@@H](C/C=C(\C)[C@@H](O[C@H]3C[C@H](OC)[C@@H](O[C@H]4C[C@H](OC)[C@@H](O)[C@H](C)O4)[C@H](C)O3)[C@@H](C)/C=C/C=C3\CO[C@@H]4[C@H](O)C(C)=C[C@@H](C(=O)O1)[C@]34O)O2,inactive,–
CC(=O)Nc1nc2c(Oc3cc(-c4ccc(C(F)(F)F)cc4)ncn3)cccc2s1,inactive,–
CC1CCN(c2cc(NC(=O)c3ccccc3)ncn2)CC1,inactive,–
